Reference: PubChem BioAssay (NCATS)
Results filed as inconclusive are left out. Entries that show only a call come without a potency. Activity calls are given as the source filed them. Calls come from the whole dose curve; tested in HEK293 reporter line.

test: qHTS for Inhibitors of the Functional Ribonucleoprotein Complex (vRNP) of Lassa (LASV) Arenavirus: LASV Primary Screen - GLuc reporter signal (AID 1347082); conditions: LASV minigenome vRNP, Gaussia luciferase reporter; series mostly up to 57.5 µM; note: nearly all actives have a fitted effect of over 60% in size

**Q.** Which Potency does the source give for `NC(=S)N/N=C/c1cccnc1` here?
**A.** Its Potency is “inactive”.

**Q.** For `Cc1cc(C)c(NC(=O)CN(CC(=O)O)CC(=O)O)c(C)c1Br`, which Potency is on record?
**A.** The Potency was “inactive”.

**Q.** Which Potency does the source give for `O=C(NCC1CCCCN1)c1cc(OCC(F)(F)F)ccc1OCC(F)(F)F` (stereo not drawn) here?
**A.** Its Potency is “inactive”.

**Q.** With `CC(C(=O)O)c1ccc(/C=C2\CCCCC2=O)cc1` (stereo not drawn) as the compound, how does the Potency read?
**A.** The Potency was “inactive”.

**Q.** Which Potency does the source give for `CC(=O)NCCCCCC(=O)O` here?
**A.** Its Potency is “inactive”.

**Q.** Which Potency does the source give for `Cc1cc(O)c2ccccc2c1O` here?
**A.** Its Potency is “inactive”.

**Q.** With `NC(=O)c1cnccn1` as the compound, how does the Potency read?
**A.** Its Potency is “inactive”.

**Q.** With `Nc1ccc(C(=O)Oc2ccccc2)c(O)c1` as the compound, how does the Potency read?
**A.** The Potency was “inactive”.

**Q.** Which Potency does the source give for `CC(C)CCCC(C)NCCC(C)C` (stereo not drawn) here?
**A.** Its Potency is “inactive”.

**Q.** Which Potency does the source give for `COc1ccc(/C=N/NC(=O)c2ccncc2)cc1OC` here?
**A.** The Potency was “inactive”.

**Q.** For `OCc1cccnc1`, which Potency is on record?
**A.** Its Potency is “inactive”.

**Q.** With `CCn1cc(C(=O)O)c(=O)c2cc(F)c(N3CCNC(C)C3)c(F)c21` (stereo not drawn) as the compound, how does the Potency read?
**A.** The Potency was “inactive”.

**Q.** With `CO[C@@]1(NC(=O)CSCC#N)C(=O)N2C(C(=O)O)=C(CSc3nnnn3C)CS[C@@H]21` as the compound, how does the Potency read?
**A.** The Potency was “inactive”.

**Q.** With `CC(C)(Oc1ccc(Cl)cc1)C(=O)OCCCOC(=O)C(C)(C)Oc1ccc(Cl)cc1` as the compound, how does the Potency read?
**A.** Its Potency is “inactive”.

**Q.** For `C[C@]12C=CC(=O)C=C1[C@@H](F)C[C@@H]1[C@@H]2[C@@H](O)C[C@@]2(C)[C@H]1CC[C@]2(O)C(=O)CO`, which Potency is on record?
**A.** Its Potency is “inactive”.

**Q.** For `CN(C)CCN(Cc1ccsc1)c1ccccn1`, which Potency is on record?
**A.** Its Potency is “inactive”.

**Q.** Which Potency does the source give for `CN1CCN(CC(=O)N2c3ccccc3C(=O)Nc3cccnc32)CC1` here?
**A.** Its Potency is “inactive”.

**Q.** Which Potency does the source give for `OCCc1ccccc1` here?
**A.** The Potency was “inactive”.

**Q.** With `O=S(=O)(O)CCS` as the compound, how does the Potency read?
**A.** The Potency was “inactive”.

**Q.** With `Cc1cc(O)c2c(O)c3c(O)cccc3cc2c1` as the compound, how does the Potency read?
**A.** Its Potency is “inactive”.

**Q.** With `CC1COc2c(N3CCN(C)CC3)c(F)cc3c(=O)c(C(=O)O)cn1c23` (stereo not drawn) as the compound, how does the Potency read?
**A.** The Potency was “inactive”.

**Q.** With `OCCN1CCN(CC/C=C2/c3ccccc3Sc3ccc(C(F)(F)F)cc32)CC1` as the compound, how does the Potency read?
**A.** Its Potency is “inactive”.

**Q.** For `CCCOC(=O)c1ccccc1`, which Potency is on record?
**A.** The Potency was “inactive”.

**Q.** For `NS(=O)(=O)c1ccc(Cl)c(S(N)(=O)=O)c1`, which Potency is on record?
**A.** The Potency was “inactive”.

**Q.** Which Potency does the source give for `COC(=O)c1ccc(O)cc1` here?
**A.** The Potency was “inactive”.

**Q.** Which Potency does the source give for `O=c1[nH]c(=O)n([C@H]2O[C@H](CO)[C@@H](O)[C@@H]2O)cc1/C=C\Br` here?
**A.** The Potency was “inactive”.

**Q.** With `COC(=O)CCCCC(CCSS/C(CCO)=C(\C)N(C=O)Cc1cnc(C)nc1N)SC(C)=O` (stereo not drawn) as the compound, how does the Potency read?
**A.** The Potency was “inactive”.

**Q.** Which Potency does the source give for `N=C(N)N` here?
**A.** The Potency was “inactive”.

**Q.** Which Potency does the source give for `O=C(Cn1ccnc1[N+](=O)[O-])NCc1ccccc1` here?
**A.** The Potency was “inactive”.

**Q.** Which Potency does the source give for `CCCC(O)C(CC)CO` (stereo not drawn) here?
**A.** Its Potency is “inactive”.

**Q.** With `CC(=O)c1ccc(O)c(C(N)=O)c1` as the compound, how does the Potency read?
**A.** The Potency was “inactive”.

**Q.** Which Potency does the source give for `CC1(C)O[C@@H]2C[C@H]3[C@@H]4CCC5=CC(=O)C=C[C@]5(C)[C@@H]4[C@@H](O)C[C@]3(C)[C@]2(C(=O)CO)O1` here?
**A.** Its Potency is “inactive”.

**Q.** For `COc1ccc(NS(=O)(=O)c2ccc(N)cc2)nn1`, which Potency is on record?
**A.** The Potency was “inactive”.

**Q.** For `COc1ccc(-c2cc(=O)c3c(O)cc(O[C@@H]4O[C@H](CO[C@@H]5O[C@@H](C)[C@H](O)[C@@H](O)[C@H]5O)[C@@H](O)[C@H](O)[C@H]4O)cc3o2)cc1O`, which Potency is on record?
**A.** Its Potency is “inactive”.

**Q.** Which Potency does the source give for `Cc1cc(O)cc(C)c1Cl` here?
**A.** The Potency was “inactive”.

**Q.** Which Potency does the source give for `CCCCCCCCCCCCCCCCO` here?
**A.** The Potency was “inactive”.

**Q.** With `Cc1cc(NS(=O)(=O)c2ccc(N)cc2)no1` as the compound, how does the Potency read?
**A.** Its Potency is “inactive”.

**Q.** With `COC(=O)N/N=C/c1c[n+]([O-])c2ccccc2[n+]1[O-]` as the compound, how does the Potency read?
**A.** The Potency was “inactive”.
